# According to PubChem BioAssay (NCI):
# About 79,000 compounds went through this panel and 15% of them were active in at least one assay; those are over-represented in the sample as a whole. A number with no mark means an inactive call. Calls of active or inactive are those of the source. No stated cut-off is given here; in the data, active means growth inhibition above about 70%; inactive means the rest. *1 amine or outer side, *2 acyl side, *3 side chain or, on linkers, in order; H or OH if unused. Where a SMILES comes first, the peptide text is derived from it. [ ]: non-standard residue; d: D form. X12 = NC(N)=NCC(O)CC(N[*:1])C(=O)[*:2]; Orn = NCCC[CH](N)C(=O)O
# Experiments:
# [1] = NCI Yeast Anticancer Drug Screen. Data for the rad50 strain (AID 155);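 further: 0% = growth of vehicle-only cultures of the same strain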; settings: S. cerevisiae rad50 strain growth inhibition; at 50.0 µM; hits give high values
# Method in brief: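 Growth of the mutant yeast was measured after compound exposure and referenced to vehicle-treated cultures.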
# [2] = NCI Yeast Anticancer Drug Screen. Data for the mec2-1 strain (AID 157); settings: S. cerevisiae mec2-1 strain, at 50.0 µM, hits give high values
# Method in brief: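 Test agents were screened against the mec2-1 yeast strain, with defined DNA repair or cell cycle alteration. Growth was scored as inhibition against vehicle-only controls.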
# [3] = NCI Yeast Anticancer Drug Screen. Data for the sgs1 mgt1 strain (AID 161);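 further: 0% = growth of cultures given vehicle only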; settings: S. cerevisiae sgs1 mgt1 strain, at 50.0 µM, hits give high values
# Method in brief: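 Read-out: growth inhibition vs vehicle controls. Cells: mutant yeast strain deficient in DNA damage repair.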
# [4] = NCI Yeast Anticancer Drug Screen. Data for the cln2 rad14 strain (AID 165);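 further: 0% = growth equal to vehicle treated cultures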; settings: S. cerevisiae cln2 rad14 strain, at 50.0 µM, hits give high values
# Method in brief: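 Growth of compound-exposed yeast (cln2 rad14 genotype) measured and expressed as inhibition relative to vehicle.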
# [5] = NCI Yeast Anticancer Drug Screen. Data for the bub3 strain (AID 167); settings: S. cerevisiae bub3 mutant strain, at 50.0 µM, hits give high values
# Method in brief: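 Whole-cell yeast assay. The mutant strain was incubated with compounds, and growth inhibition was determined by comparison with vehicle-treated cells.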
# [6] = NCI Yeast Anticancer Drug Screen. Data for the mlh1 rad18 strain (AID 175); settings: S. cerevisiae mlh1 rad18 strain growth inhibition; at 50.0 µM; hits give high values
# Method in brief: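 In this whole-cell yeast screen, a strain with altered DNA damage repair is challenged with compound, and its growth is measured against matched vehicle-treated controls.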
Structure (SMILES),growth inhibition [1] [%],growth inhibition [2] [%],growth inhibition [3],growth inhibition [4],growth inhibition [5],growth inhibition [6] [%]
CCCCCCC(C)Cl (stereo unspecified),18.9,-6.05,15.8%,23.7%,5.9%,1.05
CC1Cc2ccccc2C2=C3CC=CCC3C3C(=O)OC(=O)C3C21 (stereo unspecified),11.4,8.05,0.5%,2.3%,6.05%,7.65
CCCC1C(C#N)(C#N)C(C#N)=C(N)C1(C)C(C)=O (stereo unspecified),3.4,6.8,-18.7%,0.4%,-23.8%,-34.9
CCN=C(N(CC)CC)N(CC)CC,-12.1,10.2,2.95%,-24.4%,62.7%,4.3
CCOC(=O)C1=C(C)OC(=O)CC1C (stereo unspecified),33.2,-15.8,3.75%,9.05%,-23.6%,14
Cc1ccc(NC(=S)N2CCCCC2)cc1C,-1.9,13.2,19.3%,-19.2%,25.4%,15.4
CCNC(CC1CCCCC1)C(=O)O (stereo unspecified),-6.15,7.5,-1.8%,14.2%,13.2%,6.35
CCCCC1(CCO)C(=O)N=C(N)NC1=O (stereo unspecified),-15,-3.85,-8.05%,-22.9%,-5.6%,-15.8
COc1ccccc1/C=C/C(=O)c1ccccc(=O)c1O,-9,-5.05,-4.35%,-23.4%,-1.05%,-11.2
Nc1cc(Cl)cc2c1nc(NCCO)c1ccccc12,54.7,60.3,49.1%,97.9% (active),51.6%,56.5
C[N+]1(CC(O)c2ccccc2)CCCC1 (stereo unspecified),3.55,13.3,-0.25%,32.6%,6.3%,-10.8
CC(=O)C1C(=O)C(=O)N(c2ccc([N+](=O)[O-])cc2Cl)C1=O (stereo unspecified),-45.9,-35.8,2.95%,2.95%,-3.55%,-33.2
CC(C)(Oc1ccccc1)C(=O)Sc1c(-c2ccccc2)c(=O)n(-c2ccccc2)c(=S)n1-c1ccccc1,13.2,-14.8,-15.3%,-5.4%,-13.2%,-6.95
CNCCCCCNC,-7,-10.6,-1.05%,-5.45%,-0.2%,19.2
C=COC(=O)c1ccccc1O,-32.7,-34,-22.3%,3.8%,-36.8%,-5.55
CCCCCCCCCCCCCC(N)=O,-30.8,-46.5,-18.2%,4.85%,-28.7%,-18
N#Cc1c(F)cccc1N1CCSCC1,3.5,-17.8,14.3%,25.4%,11.5%,-0.55
Cc1ccc(NC(=O)C(=O)Cc2cc[n+]([O-])cc2)cc1,-1.9,-1.5,11.9%,7.6%,3.55%,4.05
COc1ccc(C(=O)/C=C/c2ccc(OCCCCCCCCCCOc3ccc(/C=C/C(=O)c4ccc(OC)cc4)cc3)cc2)cc1,-14.2,-14.8,-17%,-15.2%,-30.4%,-17.4
NC(=O)CN(CC(N)=O)CC(N)=O,-0.7,-11.7,1.75%,-2.85%,-3.65%,-7.9
CCOC(NC(C)=O)C(O)c1ccc(Cl)cc1 (stereo unspecified),20.1,11.2,13.1%,-41.5%,-9.9%,18.2

Structure (SMILES),growth inhibition [1] [%],growth inhibition [2] [%],growth inhibition [3],growth inhibition [4],growth inhibition [5],growth inhibition [6] [%]
O=C(Nc1cccc(Cl)c1)c1ccc(Cl)cc1,2.95,24.2,7.75%,-12.9%,26.7%,4.3
CC(O)C(NC(=O)C(CCCN)NC(=O)C(CC(O)CN=C(N)N)NC(=O)C(N)CCCN=C(N)N)C(=O)NC(CCCN)C(=O)NC(CC(O)CN=C(N)N)C(=O)NC(Cc1ccc(O)cc1)C(=O)O (stereo unspecified) (tested in a mixture with another compound) (H-R[X12][Orn]T[Orn][X12]Y-OH; configuration not given here),39.6,-3.3,19.5%,8.45%,27.9%,38.1
O=C1NC(=O)C(=O)N1,25.8,13.4,8.65%,16.4%,27.8%,-1.8
CO[C@H]1C[C@H]2[C@@H]3CCC4=CC(=O)CC[C@]4(C)[C@H]3CC[C@]2(C)[C@@]1(O)C(=O)CO,-7.35,-9.25,-17%,-14.9%,-11.7%,-27.6
O=C(Nc1ccc([N+](=O)[O-])cc1)N1CCOCC1,4.8,-17.8,21.5%,-1.25%,25.2%,15.2
C=CCSS/C=C/CS(=O)CC=C (stereo unspecified),22.6,54,75.3% (active),32%,78.3% (active),-19.3
CC(=O)N(C)c1ccc(C)cc1,-14.9,-1.05,-4.35%,-27.6%,-4.2%,7
Cc1cc(C)n(/N=C/c2ccccc2[N+](=O)[O-])c(=O)c1C#N,4.65,9.4,-2.75%,-0.25%,-2.35%,-6.85
CC1CC[N+](C)([B-](F)(F)F)CC1 (stereo unspecified),0.85,1.85,11.5%,-31.1%,2.45%,11.1
CC1(C)OC(=C(C#N)C#N)C(C#N)=C1/C=C/c1ccncc1,25.7,29.4,19.8%,18.2%,31.5%,-2.45
O=C1OC(=O)c2ccccc21,5.25,-15.2,-11.4%,-24.8%,-2.2%,0.05
COc1ccc(SC2=CC(=O)c3ccccc3C2=O)cc1,41,11.2,34.2%,-16.4%,-11.6%,30.6
Oc1cccnc1I,24.4,3.1,18.5%,19.5%,18%,10.2
O=C(Nc1ccc(Cl)cc1)OCC#CCOC(=O)Nc1ccc(Cl)cc1,5.8,-2.75,-6.3%,-2.05%,-0.35%,2.1
O=C(NCCNC(=O)c1cc(Cl)cc(Cl)c1O)c1cc(Cl)cc(Cl)c1O,-1.35,11.4,9.3%,-18.4%,-4.9%,21.8
O=C(O)/C=C/C(=O)Nc1ncn[nH]1,-3.55,-24.7,-22.9%,3.2%,-34.9%,-5.4
O=C1Cc2c(-c3cccs3)cc(-c3ccccc3)nc2-c2ccccc2N1,0,-3.9,3.4%,18.2%,-4.75%,7.85
O=C(CCl)NCCCCCNC(=O)CCl,-11.7,2.85,-6.85%,-31.7%,15.2%,17.6
CC1SCC(C)(C)NC1=O (stereo unspecified),3.85,5.15,-3.95%,-8.5%,5.7%,0.55
COc1ccc(Br)c(CN2CCc3ccccc32)c1OS(=O)(=O)c1ccc(C)cc1,13.8,-0.3,18.7%,4.1%,5.45%,12.4
